Measurements as given in ChEMBL document CHEMBL1157539, “Thousands of chemical starting points for antimalarial lead identification” (Nature, 2010).

These molecules were tested on HepG2 (assay: GSK_TCMDC: Percent inhibition of human HepG2 cell line. Test compounds present at 10uM.).
Type: functional

Question: Which Inhibition does the source give for `Cc1cccc(Oc2cccc3[nH]nc(N)c23)c1` here?
Answer: The Inhibition was 6%.

Question: `COCCNCc1ccc(-c2ccc(CNC3CCN(Cc4ccccc4)CC3)cc2)cc1.O=C(O)C(F)(F)F` was tested. Which Inhibition did it give?
Answer: Its Inhibition is 22%.

Question: For `O=C(/C=C/c1ccc(Cl)c(Cl)c1)N1CCC(CN2CCC(c3c[nH]c4ccncc34)CC2)CC1`, which Inhibition is on record?
Answer: The Inhibition was 44%.

Question: With `CCCNC(=O)C1Cc2c([nH]c3ccc(Br)cc23)C2(CCN(CCc3ccccc3)CC2)N1` (stereo not given) as the molecule, how does the Inhibition read?
Answer: Its Inhibition is 16%.

Question: For `Cc1nc(-c2ccc(-c3ccc(C(=O)Nc4ccc(C(C)C)c(OCCN(C)C)c4)cc3)c(C)c2)no1.O=C(O)C(=O)O`, which Inhibition is on record?
Answer: The Inhibition was 49%.

Question: How did the Inhibition turn out when `O=C(NCCCCN1CCN(CC=Cc2ccccc2)CC1)c1ccc(NC(=O)c2cc(Cl)cc(Cl)c2)cc1` was run?
Answer: Its Inhibition is 26%.

Question: For `CCCCCCCOc1ccc(NC(=O)Nc2ccc(Cn3ncc(N4CCCNCC4)c(Cl)c3=O)cc2)cc1.O=C(O)C(F)(F)F`, which Inhibition is on record?
Answer: The Inhibition was 60%.

Question: Which Inhibition does the source give for `Cc1ccc(C(=O)NC2C(=O)NC2c2ccccc2)c(C)c1` (stereo not given) here?
Answer: Its Inhibition is 7%.

Question: `O=C(/C=C/c1ccc(Cl)c(Cl)c1)NCCCCCCN1CCCN(C(=O)Nc2cccc(C(F)(F)F)c2)CC1` was tested. Which Inhibition did it give?
Answer: Its Inhibition is 25%.

Question: With `CCC1(CC)NC(N)=NC(=N)N1OCc1ccc(Cl)c(Cl)c1.Cl` as the molecule, how does the Inhibition read?
Answer: Its Inhibition is 49%.

Question: For `COc1ccccc1-c1ccc(CNC(=O)C(CN2CCN(C)CC2)c2ccccc2)cc1` (stereo not given), which Inhibition is on record?
Answer: The Inhibition was 3%.

Question: With `O=C(N[C@@H](CC1CCCCC1)C(=O)NC1CCCCCC1)c1ccc(O)c(-c2ccc(Cl)c(Cl)c2)c1` as the molecule, how does the Inhibition read?
Answer: The Inhibition was 0%.

Question: With `Cc1ccc(Nc2nccc(NCC(O)c3ccc(C(F)(F)F)cc3)n2)cc1` (stereo not given) as the molecule, how does the Inhibition read?
Answer: Its Inhibition is 53%.

Question: How did the Inhibition turn out when `Cl.c1ccc(Oc2ccc(Nc3nncc4ccccc34)cc2)cc1` was run?
Answer: The Inhibition was 20%.

Question: How did the Inhibition turn out when `Cc1[nH]c2c(NCc3ccc(F)cc3)nccc2c1C` was run?
Answer: The Inhibition was 63%.

Question: How did the Inhibition turn out when `Nc1ncc(Cc2ccc3c(ccc4ccccc43)c2)c(N)n1` was run?
Answer: Its Inhibition is 9%.

Question: Which Inhibition does the source give for `O=C(/C=C/c1ccc(Cl)c(Cl)c1)NCCCCCN1CCC(NC(=O)Nc2cc(Cl)ccc2Cl)CC1` here?
Answer: The Inhibition was 99%.

Question: Which Inhibition does the source give for `CC1(C)N=C(N)N=C(N)N1c1ccc(Cl)cc1.O=C(O)c1cc2ccccc2c(Cc2c(O)c(C(=O)O)cc3ccccc23)c1O` here?
Answer: The Inhibition was 42%.

Question: `Cc1ccc2cc(C3NC(=O)c4ccccc4N3)c(Cl)nc2c1` (stereo not given) was tested. Which Inhibition did it give?
Answer: Its Inhibition is 0%.

Question: Which Inhibition does the source give for `CN1CCN(CCCN(Cc2cccc(-c3cccc(CNCCc4ccccc4)c3)c2)C(=O)Nc2ccccc2)CC1.O=C(O)C(F)(F)F` here?
Answer: Its Inhibition is 92%.

Question: How did the Inhibition turn out when `CN1CCN(c2ccc(CNc3ccc4ncc(-c5ccc(OC(F)(F)F)cc5)n4n3)cc2)CC1` was run?
Answer: The Inhibition was 13%.

Question: `Cn1ccnc1-c1nc2ccccn2c1NCC(=O)Nc1ccccc1N1CCCCC1` was tested. Which Inhibition did it give?
Answer: The Inhibition was 16%.

Question: With `Clc1cccc(C=NN=c2cc[nH]c3ccccc23)c1` as the molecule, how does the Inhibition read?
Answer: The Inhibition was 5%.

Question: Which Inhibition does the source give for `CCc1cn(C)c2c(N3CCCC3=O)cc(C(=O)N[C@@H](Cc3ccccc3)[C@H](O)CNC(C)(C)c3cccc(OC)c3)cc12` here?
Answer: Its Inhibition is 9%.

Question: Which Inhibition does the source give for `CS(=O)(=O)Nc1ccc(-c2cnc3[nH]cc(-c4ccc(C(=O)O)cc4)c3c2)cc1` here?
Answer: Its Inhibition is 0%.

Question: With `CCN(CC)CCNc1ccnc2ccc3ccccc3c12` as the molecule, how does the Inhibition read?
Answer: The Inhibition was 5%.

Question: Which Inhibition does the source give for `Cn1cncc1-c1ccc2c(-c3ccsc3)cnc(N)c2c1` here?
Answer: Its Inhibition is 41%.

Question: With `O=C(Nc1cccc(CN2CCN(Cc3ccc(O)cc3)CC2)c1)c1ccc(Cl)c(Cl)c1.O=C(O)C(F)(F)F` as the molecule, how does the Inhibition read?
Answer: Its Inhibition is 30%.

Question: With `CC(C)(C)c1ccc(NC(=O)Nc2ccc(Cn3ncc(N4CCCNCC4)c(Cl)c3=O)cc2)cc1.O=C(O)C(F)(F)F` as the molecule, how does the Inhibition read?
Answer: Its Inhibition is 0%.

Question: `Cc1ccc(F)cc1S(=O)(=O)Nc1ccc(CCN2CCC(N3CCCCC3)CC2)cc1` was tested. Which Inhibition did it give?
Answer: Its Inhibition is 25%.

Question: For `N#Cc1ccc(N2CCN(Cc3ccc(-c4ccc(-c5nc6cc(F)ccc6[nH]5)s4)cc3)CC2)nc1.O=C(O)C(F)(F)F`, which Inhibition is on record?
Answer: Its Inhibition is 12%.

Question: `O=C(/C=C/c1ccc(Cl)cc1)NCCCCCN1CCCN(C(=O)Nc2ccc(Cl)c(C(F)(F)F)c2)CC1` was tested. Which Inhibition did it give?
Answer: Its Inhibition is 54%.

Question: With `Fc1ccc2[nH]c(-c3ccc(-c4ccc(CNCCc5ccncc5)cc4)s3)nc2c1.O=C(O)C(F)(F)F` as the molecule, how does the Inhibition read?
Answer: Its Inhibition is 34%.

Question: With `CN(C)CCCn1cncc1-c1ccc2ncnc(Nc3ccc4c(cnn4Cc4ccccc4)c3)c2c1` as the molecule, how does the Inhibition read?
Answer: Its Inhibition is 17%.

Question: `COc1ccc2c(=NN=Cc3cccc(F)c3)cc(C)[nH]c2c1` was tested. Which Inhibition did it give?
Answer: The Inhibition was 17%.

Question: For `C(=Cc1ccccc1)C=NN=c1cc[nH]c2ccccc12`, which Inhibition is on record?
Answer: The Inhibition was 24%.

Question: How did the Inhibition turn out when `Cc1ccc(CN2CCCCC(NC(=O)c3cc4ccccc4s3)C2)cc1.O=C(O)C(F)(F)F` (stereo not given) was run?
Answer: The Inhibition was 9%.

Question: For `Cc1sc2ncnc(Sc3nnc(N)s3)c2c1C`, which Inhibition is on record?
Answer: Its Inhibition is 9%.

Question: `COc1ccc(NC(=O)CCNc2cc(C)nc(NCc3cccc(C)c3)n2)cc1.O=C(O)C(F)(F)F` was tested. Which Inhibition did it give?
Answer: Its Inhibition is 14%.

Question: For `Br.Oc1ccc(CCNCCCCCCNCCc2ccc(Cl)c(Cl)c2)cc1O`, which Inhibition is on record?
Answer: Its Inhibition is 21%.
